Compound activity as filed in PubChem.
A selection follows.
aSyn UTR act = Activators working through SNCA 5'UTR binding (MLPCN); alpha-synuclein 5'UTR reporter, activators screen; activity score, % (tested at 7.5 µM), hits read low; 7.1% of 300,000 active; AID 1814; in the data active = activity score below about -60%
* hit, by the source's call.

For Cc1ccccc1OCc1nc(-c2cccnc2)no1 the results were aSyn UTR act -70.6*.
For O=[N+]([O-])c1cccc2ccc(/C=C/c3cccc(Br)c3)nc12 the results were aSyn UTR act -107.1*.
`O=C(N/N=C/C(Br)=C\c1ccccc1)c1ccc2nc[nH]c2c1` gave aSyn UTR act -90.4*.
`Cc1cccc(S(=O)(=O)N/N=c2\sc3ccccc3n2C)c1` gave aSyn UTR act -175.3*.
`O=C(NC(=S)NCCc1ccccn1)c1ccccc1` gave aSyn UTR act -106.2*.
`COc1ccc2c(c1OC)C(=O)N(c1ccc(F)cc1)C2` gave aSyn UTR act -158.9*.
For CN(C)S(=O)(=O)c1ccc(C(=O)Nc2nc(-c3cc4ccccc4o3)cs2)cc1 the results were aSyn UTR act -136.9*.
Screening CC1CCc2sc(C(=O)NC(C)C3CCCO3)cc2C1 (centres undefined) returned aSyn UTR act -96.1*.
c1ccc(-n2ncc3c(NCc4cccnc4)ncnc32)cc1 was read as aSyn UTR act -114.3*.
O=C(O)c1ccccc1-c1ncc(-c2ccccc2)o1 was read as aSyn UTR act -136.6*.
For Oc1cccc(Nc2ncnc3c2oc2ccccc23)c1 the results were aSyn UTR act -134.5*.
Screening Cc1csc(NC(=O)c2ccc(Cl)cc2[N+](=O)[O-])n1 returned aSyn UTR act -91.8*.
`Cc1ccsc1C(=O)OCC(=O)N1CCc2ccccc2C1` gave aSyn UTR act -126.2*.
`CCc1cccc(NC(=O)Nc2ccc3c(c2)OCO3)c1` gave aSyn UTR act -65.5*.
`CC(=O)n1cc(N(C(=O)CCl)c2ccc(C)cc2)c2ccccc21` gave aSyn UTR act 88.8.
Screening O=C1CCCC(O)=C1C=Nc1ccc2c(c1)oc1ccccc12 returned aSyn UTR act -168.5*.
Cc1ccc2c(CNCc3ccco3)cc(=O)oc2c1 was read as aSyn UTR act -64.9*.
For CC1(C)Cc2nc3nc(SCC(=O)Nc4ccccc4)nc(N)c3cc2CO1 the results were aSyn UTR act -67.5*.
For CSc1ccc(NC(=O)Nc2ccccc2C(N)=O)cc1 the results were aSyn UTR act -92.0*.
For Cc1ccc(-c2csc(NC(=O)COC(=O)c3cccc(S(=O)(=O)N4CCOCC4)c3)n2)cc1 the results were aSyn UTR act -92.8*.
O=C(N/N=C1\CCCc2ccccc21)c1ccc([N+](=O)[O-])cc1 was read as aSyn UTR act -82.4*.
Cc1ccc(NC(=O)Nc2cccc(C)n2)c(C)c1 was read as aSyn UTR act -103.8*.
For COc1ccc(NC(=O)/C(C#N)=C\c2cc(C)n(-c3ccc4c(c3)OCO4)c2C)cc1 the results were aSyn UTR act -107.0*.
COc1ccc(-c2nn(-c3ccccc3)cc2/C=N/NC(N)=S)cc1OC was read as aSyn UTR act 90.2.
For CC1CCc2c(C(=O)Nc3nccs3)csc2C1 (centres undefined) the results were aSyn UTR act -150.9*.
Screening COc1ccc(-n2ncc3c(NCc4ccc5c(c4)OCO5)ncnc32)cc1 returned aSyn UTR act -108.5*.
For O=C(c1ccco1)N1CCN(C(=O)N2c3ccccc3Sc3ccccc32)CC1 the results were aSyn UTR act 80.9.
Screening S=C(NCC1CCCO1)Nc1ccc(Cl)cc1Cl (centres undefined) returned aSyn UTR act -87.4*.
Cc1cccc(NC(=O)Nc2ccc(C)c(C)c2)n1 was read as aSyn UTR act -119.9*.
CC(=O)Nc1cccc(OCC(=O)Nc2ccccc2)c1 was read as aSyn UTR act -114.0*.
`CN1CCc2nc(SCC(=O)Nc3ccc(Cl)cc3)c(C#N)cc2C1` gave aSyn UTR act -65.0*.
For NC(=O)C1CCN(c2ccc3c(c2)S(=O)(=O)c2ccccc2C3=O)CC1 the results were aSyn UTR act -63.5*.
Screening C#CCSc1nnc(-c2ccc(O)cc2)o1 returned aSyn UTR act -137.7*.
`Cc1ccc(C)c(NC(=O)c2cc(=O)c3ccccc3o2)c1` gave aSyn UTR act -133.6*.
`COc1nc(C)nc2c1sc1nc3c(cc12)COC(C)(C)C3` gave aSyn UTR act -145.0*.
For CC(=O)c1ccc(-n2c(CCC(=O)O)ccc2-c2cccs2)cc1 the results were aSyn UTR act -98.7*.
`COc1ccc(NC(=S)NC(=O)c2ccccc2Cl)cc1` gave aSyn UTR act -129.6*.
N#Cc1ccsc1NC(=O)COC(=O)c1ccc(NC(N)=O)cc1 was read as aSyn UTR act -78.0*.
`O=C(Nc1ccc(F)cc1)/C(Cl)=C/c1ccccc1` gave aSyn UTR act -258.0*.
For COC(=O)c1c(NC(C)=O)sc(C(=O)Nc2ccccc2)c1C the results were aSyn UTR act -85.3*.
Screening Cc1ccc2c(COC(=O)c3n[nH]c4ccccc34)cc(=O)oc2c1 returned aSyn UTR act -172.0*.
Screening Cc1ccc2[nH]c3ccccc3c(=O)c2c1 returned aSyn UTR act -93.0*.
For Cc1cccc(C=Nc2ccc3c(c2)oc2ccccc23)c1O the results were aSyn UTR act -166.0*.
Screening c1ccc(-n2ncc3c(NCCN4CCCCC4)ncnc32)cc1 returned aSyn UTR act -133.1*.
For COC1=C(Nc2ccc(O)cc2)C(=O)c2ccccc2C1=O the results were aSyn UTR act -109.5*.
Screening COc1ccccc1CC(=O)Nc1nc(-c2ccc(F)c(F)c2)cs1 returned aSyn UTR act -82.6*.
COc1ccccc1CCc1nnc(CCC(=O)N(C)Cc2cccc3cnccc23)o1 was read as aSyn UTR act -131.5*.
For Cc1ccc(C(=O)CSc2nsc(C)c2C#N)cc1 the results were aSyn UTR act -149.0*.
For CCOc1ccc(/C=N/Nc2nc(C)cs2)c(O)c1 the results were aSyn UTR act -259.6*.
`COc1cc(OC)c(NC(=O)c2ccccc2F)cc1Cl` gave aSyn UTR act -121.8*.
`COc1ccc(NC(=S)Nc2ccc(N)c([N+](=O)[O-])c2)cc1` gave aSyn UTR act -144.9*.
CSc1ccccc1NC(=O)c1cc2ncc(Br)cn2n1 was read as aSyn UTR act -181.7*.
Screening C/C(=N\Nc1ccccn1)c1cccs1 returned aSyn UTR act -147.9*.
For c1ccc(CSc2nc3ccccc3[nH]2)cc1 the results were aSyn UTR act -115.8*.
Screening COc1ccccc1NC(NC(=O)c1ccco1)C(=O)c1ccccc1 (centres undefined) returned aSyn UTR act -85.1*.
Screening O=C(NCCc1cccc(Cl)c1)c1cccnc1 returned aSyn UTR act -84.2*.
O=Cc1sc(Nc2ccccc2)nc1Cl was read as aSyn UTR act -117.5*.
